For some of these results: Measured potencies and affinities stand elsewhere.
Columns and labels:
Design in all cases: scale not given: direction of the effect not stated beside the values
[1] = biological target: Protein translocase subunit SecA (Escherichia coli (strain K12)) (UniProt P10408); assay: Assay to Identify E. coli SecA ATPase Inhibitors; type: functional; conditions: 30 µM
[2] = biological target: T1, Ubiquitin-activating enzyme e1, putative (Leishmania donovani (strain BPK282A1)) (UniProt E9BSI1); assay: Leishmania donovani Ubiquitin Activating Enzyme (LdE1); type: functional; conditions: 30 µM
T1 sequence (whole entry): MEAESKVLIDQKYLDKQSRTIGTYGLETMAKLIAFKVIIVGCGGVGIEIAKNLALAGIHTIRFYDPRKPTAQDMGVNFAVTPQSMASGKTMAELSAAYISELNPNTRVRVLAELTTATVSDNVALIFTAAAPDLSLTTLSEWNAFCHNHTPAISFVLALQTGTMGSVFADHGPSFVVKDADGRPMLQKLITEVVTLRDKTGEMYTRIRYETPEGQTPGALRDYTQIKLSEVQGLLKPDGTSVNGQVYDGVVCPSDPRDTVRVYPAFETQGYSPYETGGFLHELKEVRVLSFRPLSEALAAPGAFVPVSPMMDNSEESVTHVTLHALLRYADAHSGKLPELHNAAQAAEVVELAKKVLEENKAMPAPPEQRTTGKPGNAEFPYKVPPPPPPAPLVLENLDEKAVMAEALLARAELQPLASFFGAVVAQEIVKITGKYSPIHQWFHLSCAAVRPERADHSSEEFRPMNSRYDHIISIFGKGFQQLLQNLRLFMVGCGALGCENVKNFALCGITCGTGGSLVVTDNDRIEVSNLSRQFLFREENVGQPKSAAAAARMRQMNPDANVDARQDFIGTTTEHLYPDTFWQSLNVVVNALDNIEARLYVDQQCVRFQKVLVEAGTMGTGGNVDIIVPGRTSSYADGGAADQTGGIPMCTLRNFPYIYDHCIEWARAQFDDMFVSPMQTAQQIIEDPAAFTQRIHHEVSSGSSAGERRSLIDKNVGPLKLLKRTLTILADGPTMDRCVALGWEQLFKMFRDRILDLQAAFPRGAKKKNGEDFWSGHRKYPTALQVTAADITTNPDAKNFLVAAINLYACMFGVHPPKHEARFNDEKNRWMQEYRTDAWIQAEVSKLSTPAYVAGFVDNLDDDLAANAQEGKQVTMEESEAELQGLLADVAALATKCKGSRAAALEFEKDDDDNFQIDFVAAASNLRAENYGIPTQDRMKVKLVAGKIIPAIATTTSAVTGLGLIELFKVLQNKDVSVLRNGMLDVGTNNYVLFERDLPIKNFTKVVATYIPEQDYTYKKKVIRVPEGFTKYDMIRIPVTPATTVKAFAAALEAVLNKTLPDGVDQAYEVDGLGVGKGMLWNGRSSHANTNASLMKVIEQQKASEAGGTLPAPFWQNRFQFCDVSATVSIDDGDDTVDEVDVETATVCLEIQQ

[3] = biological target: AMP-activated protein kinase, AMPK (Homo sapiens) (UniProt P54646+O43741+P54619+Q9UGJ0+Q9Y478+Q13131+Q9UGI9); assay: AMP-dependent Kinase enzyme assay. An in vitro enzyme assay that detects ADP turnover that is directly proportional to AMPK activity. This uses naive AMPK that is activated during the assay with MK-8722; type: functional; conditions: 30 µM
[4] = biological target: Sialic acid-binding Ig-like lectin 9 (Homo sapiens) (UniProt Q9Y336); assay: Hs-Siglec9 ALPHAscreen SOP 20170721; conditions: 10 µM
Sialic acid-binding Ig-like lectin 9 (Homo sapiens), sequence (Q9Y336 whole entry): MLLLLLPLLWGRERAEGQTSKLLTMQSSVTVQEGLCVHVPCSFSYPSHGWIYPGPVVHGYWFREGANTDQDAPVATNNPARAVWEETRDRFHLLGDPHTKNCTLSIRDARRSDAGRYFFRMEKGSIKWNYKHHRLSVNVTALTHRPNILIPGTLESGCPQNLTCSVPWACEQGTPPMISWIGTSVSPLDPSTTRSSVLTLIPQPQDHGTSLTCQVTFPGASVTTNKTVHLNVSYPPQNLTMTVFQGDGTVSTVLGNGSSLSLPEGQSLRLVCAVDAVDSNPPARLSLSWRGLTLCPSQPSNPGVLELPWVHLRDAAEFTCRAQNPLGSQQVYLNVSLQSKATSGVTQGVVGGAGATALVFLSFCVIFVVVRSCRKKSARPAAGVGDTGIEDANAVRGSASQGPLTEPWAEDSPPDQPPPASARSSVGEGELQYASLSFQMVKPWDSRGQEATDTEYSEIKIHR

Trypanosoma cruzi = assay: Trypanosoma cruzi phosphomannomutase and mannose-1-phosphate guanylyltransferase assay; type: functional; conditions: 10 µM
[5] = biological target: T2, Arginase-2, mitochondrial (Homo sapiens) (UniProt P78540); assay: in vitro enzyme assay to detect the production of urea directly proportional to the activity of Arginase II; type: functional; conditions: 33.3 µM; note: in the data most compounds retested in dose-response had high values
T2 sequence (whole entry): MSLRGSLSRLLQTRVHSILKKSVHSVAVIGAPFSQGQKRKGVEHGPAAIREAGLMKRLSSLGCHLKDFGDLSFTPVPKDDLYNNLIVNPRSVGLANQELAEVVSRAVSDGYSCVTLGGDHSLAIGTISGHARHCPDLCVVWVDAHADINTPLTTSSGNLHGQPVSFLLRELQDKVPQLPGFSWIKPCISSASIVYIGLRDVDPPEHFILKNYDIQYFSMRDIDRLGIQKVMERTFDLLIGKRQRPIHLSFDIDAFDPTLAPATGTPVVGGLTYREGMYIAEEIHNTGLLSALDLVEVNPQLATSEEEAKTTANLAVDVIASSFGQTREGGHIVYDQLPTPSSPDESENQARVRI

[6] = biological target: T3, Proteasome subunit beta (Trypanosoma cruzi) (UniProt O96673); assay: Trypanosoma cruzi proteasome chymotrypsin-like activity (TcProtChymo) assay.; note: in the data most compounds retested in dose-response had high values; type: functional; conditions: 9.37 µM
T3 sequence (whole entry): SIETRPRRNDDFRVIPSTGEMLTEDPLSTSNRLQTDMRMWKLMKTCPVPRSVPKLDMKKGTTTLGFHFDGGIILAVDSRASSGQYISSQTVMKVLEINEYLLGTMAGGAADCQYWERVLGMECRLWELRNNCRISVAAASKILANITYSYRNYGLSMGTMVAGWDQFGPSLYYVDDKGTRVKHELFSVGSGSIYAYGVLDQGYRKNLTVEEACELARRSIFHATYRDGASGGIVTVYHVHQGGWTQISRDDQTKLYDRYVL

Homo sapiens = species: Homo sapiens; assay: To identify inhibition of the IFN signalling (Jak-Stat) pathway via expression of an eGFP reporter gene under the control of an IFN-stimulated response element (ISRE) containing MxA promoter.; type: functional; conditions: 30 µM
[7] = biological target: T4, Tyrosyl-tRNA synthetase, putative (Trypanosoma cruzi (strain CL Brener)) (UniProt Q4DSP6); assay: Trypanosoma cruzi tyrosyl tRNA synthetase (TcYRS) _High Tyrosine SOP; type: functional; conditions: 30 µM; note: in the data most compounds retested in dose-response had high values
T4 sequence (whole entry): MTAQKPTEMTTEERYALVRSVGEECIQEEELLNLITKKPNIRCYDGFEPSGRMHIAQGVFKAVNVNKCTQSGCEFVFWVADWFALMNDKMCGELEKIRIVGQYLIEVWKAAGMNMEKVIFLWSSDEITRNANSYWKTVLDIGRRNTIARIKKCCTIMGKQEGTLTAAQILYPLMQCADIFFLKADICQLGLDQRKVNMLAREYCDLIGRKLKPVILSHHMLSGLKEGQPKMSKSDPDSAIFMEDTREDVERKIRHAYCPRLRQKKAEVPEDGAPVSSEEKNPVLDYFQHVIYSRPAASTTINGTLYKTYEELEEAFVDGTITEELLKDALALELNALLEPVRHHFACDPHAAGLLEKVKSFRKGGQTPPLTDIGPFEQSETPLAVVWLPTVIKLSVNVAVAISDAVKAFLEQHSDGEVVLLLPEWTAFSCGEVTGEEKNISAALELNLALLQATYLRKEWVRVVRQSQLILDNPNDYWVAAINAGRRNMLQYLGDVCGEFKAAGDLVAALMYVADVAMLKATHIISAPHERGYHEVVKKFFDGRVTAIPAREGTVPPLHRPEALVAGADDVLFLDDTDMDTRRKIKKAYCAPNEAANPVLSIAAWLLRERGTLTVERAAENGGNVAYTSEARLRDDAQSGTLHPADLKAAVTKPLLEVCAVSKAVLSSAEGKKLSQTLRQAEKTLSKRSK

[8] = biological target: T4, Tyrosyl-tRNA synthetase, putative (Trypanosoma cruzi (strain CL Brener)); assay: Trypanosoma cruzi tyrosyl tRNA synthetase (TcYRS) SOP; type: functional; conditions: 30 µM
[9] = biological target: Chromo domain-containing protein 1 (Saccharomyces cerevisiae (strain ATCC 204508 / S288c) (Baker's yeast)) (UniProt P32657); assay: ScCHD-1 Enzyme Inhibition Assay; type: functional; conditions: 30 µM; note: in the data most compounds retested in dose-response had high values
Chromo domain-containing protein 1 (Saccharomyces cerevisiae (strain ATCC 204508 / S288c) (Baker's yeast)), sequence (P32657 whole entry, the tested form may be a part): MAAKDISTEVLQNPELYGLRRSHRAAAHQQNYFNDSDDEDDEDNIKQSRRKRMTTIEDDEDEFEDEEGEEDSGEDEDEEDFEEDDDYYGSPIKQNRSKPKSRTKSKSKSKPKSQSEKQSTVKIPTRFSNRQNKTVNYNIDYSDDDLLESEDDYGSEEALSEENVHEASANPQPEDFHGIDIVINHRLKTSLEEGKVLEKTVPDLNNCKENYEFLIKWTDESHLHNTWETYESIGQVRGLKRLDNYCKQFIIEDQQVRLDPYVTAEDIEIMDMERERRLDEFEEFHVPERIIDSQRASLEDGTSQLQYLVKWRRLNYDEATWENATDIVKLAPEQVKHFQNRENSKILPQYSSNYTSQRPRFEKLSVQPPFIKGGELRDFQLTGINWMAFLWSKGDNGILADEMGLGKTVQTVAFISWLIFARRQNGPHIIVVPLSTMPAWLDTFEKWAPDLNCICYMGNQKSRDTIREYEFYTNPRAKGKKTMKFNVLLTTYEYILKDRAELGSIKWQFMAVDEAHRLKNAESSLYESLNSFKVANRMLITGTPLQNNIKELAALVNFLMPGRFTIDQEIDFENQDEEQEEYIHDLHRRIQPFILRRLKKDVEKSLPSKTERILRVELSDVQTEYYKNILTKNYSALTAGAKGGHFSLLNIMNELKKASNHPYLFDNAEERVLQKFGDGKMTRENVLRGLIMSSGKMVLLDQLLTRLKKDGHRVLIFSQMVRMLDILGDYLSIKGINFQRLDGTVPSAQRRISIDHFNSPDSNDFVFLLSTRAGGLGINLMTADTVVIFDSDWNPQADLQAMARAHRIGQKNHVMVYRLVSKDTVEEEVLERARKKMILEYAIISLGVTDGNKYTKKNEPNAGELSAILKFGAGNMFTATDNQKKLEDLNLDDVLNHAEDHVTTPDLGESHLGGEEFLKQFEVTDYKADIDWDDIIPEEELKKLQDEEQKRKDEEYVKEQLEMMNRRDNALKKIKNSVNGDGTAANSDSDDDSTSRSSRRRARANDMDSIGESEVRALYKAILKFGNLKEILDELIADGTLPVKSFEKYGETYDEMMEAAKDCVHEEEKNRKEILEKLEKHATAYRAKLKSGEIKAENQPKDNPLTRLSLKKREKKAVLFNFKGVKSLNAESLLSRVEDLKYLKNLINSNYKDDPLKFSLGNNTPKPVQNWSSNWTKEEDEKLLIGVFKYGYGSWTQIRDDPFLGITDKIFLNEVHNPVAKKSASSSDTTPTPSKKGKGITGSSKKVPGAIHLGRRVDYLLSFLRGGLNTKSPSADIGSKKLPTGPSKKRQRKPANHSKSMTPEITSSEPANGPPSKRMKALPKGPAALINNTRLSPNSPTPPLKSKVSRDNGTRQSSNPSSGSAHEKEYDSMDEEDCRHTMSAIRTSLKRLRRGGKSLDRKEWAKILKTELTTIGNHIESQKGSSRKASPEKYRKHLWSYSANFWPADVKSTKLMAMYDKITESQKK

Protein translocase subunit SecA (Escherichia coli (strain K12)), sequence (P10408 whole entry): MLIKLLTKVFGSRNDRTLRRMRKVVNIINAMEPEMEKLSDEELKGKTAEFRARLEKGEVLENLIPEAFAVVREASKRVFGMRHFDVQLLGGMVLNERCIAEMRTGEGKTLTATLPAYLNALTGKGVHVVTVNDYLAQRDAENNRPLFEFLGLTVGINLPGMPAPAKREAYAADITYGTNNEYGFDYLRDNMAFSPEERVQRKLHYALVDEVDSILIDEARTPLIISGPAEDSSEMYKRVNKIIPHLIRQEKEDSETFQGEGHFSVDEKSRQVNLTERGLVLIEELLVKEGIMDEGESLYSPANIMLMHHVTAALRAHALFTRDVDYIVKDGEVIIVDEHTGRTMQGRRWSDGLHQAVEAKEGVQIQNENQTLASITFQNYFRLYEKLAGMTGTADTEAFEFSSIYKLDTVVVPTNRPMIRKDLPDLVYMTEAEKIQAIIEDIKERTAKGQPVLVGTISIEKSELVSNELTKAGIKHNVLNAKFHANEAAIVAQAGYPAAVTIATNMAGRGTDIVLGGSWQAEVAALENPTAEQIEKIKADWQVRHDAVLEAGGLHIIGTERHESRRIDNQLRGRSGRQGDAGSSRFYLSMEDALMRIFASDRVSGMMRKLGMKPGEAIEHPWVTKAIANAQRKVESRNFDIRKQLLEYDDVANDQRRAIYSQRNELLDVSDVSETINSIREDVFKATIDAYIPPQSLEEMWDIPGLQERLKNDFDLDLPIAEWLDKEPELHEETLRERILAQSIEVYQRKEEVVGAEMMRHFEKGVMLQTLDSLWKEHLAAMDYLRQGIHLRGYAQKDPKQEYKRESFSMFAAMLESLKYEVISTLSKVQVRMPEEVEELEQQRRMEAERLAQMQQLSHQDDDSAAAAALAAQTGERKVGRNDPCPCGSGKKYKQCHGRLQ

SMILES | Percent Effect [1] | Percent Effect [2] | Percent Effect [3] | Percent Effect [4] | Percent Effect (Trypanosoma cruzi) | Percent Effect [5] | Percent Effect [6] | Percent Effect (Homo sapiens) | Percent Effect [7] | Percent Effect [8] | Percent Effect [9]
COc1cccc(CNC(=O)CC2CSc3ncc(C)c(=O)n32)c1 (stereo unspecified) | -1.02% | 15.6% | 31.4% | -9.59% | -5.03% | 3.23% | 13.9% | 16.4% | 5.29% | 3.85% | -9.11%
CN(Cc1cnn(C)c1)C(=O)NCc1csc(Br)c1 | -1.72% | 16.2% | 10.9% | -2.71% | -8.08% | 2.77% | 14.7% | 17.1% | -3.96% | -1.22% | -6.6%
CC(=O)c1c(F)cccc1N1CCC(CS(N)(=O)=O)CC1 | -2% | -2.74% | 4.36% | -0.254% | 0.595% | -2% | 10.4% | 3.02% | 4.17% | 3.7% | -2.94%
COC1CCN(C(=O)Cc2csc(-c3ncccn3)n2)CC1 | -1.74% | 10.5% | 1.3% | 6.25% | 6.96% | 3.83% | 9.19% | -15.6% | 2.45% | 17.1% | -5.39%
Cc1ccc(CN2Cc3nnn(C)c3C(COCCN(C)C)C2)s1 (stereo unspecified) | -6.87% | 2.7% | -1.39% | -1.89% | -5.57% | -3.72% | 4.89% | 15% | 2.15% | 8.64% | -3.26%
c1ccc(CN2CCN(Cc3cscn3)CC2)cc1 | -3.29% | 15.6% | 2.52% | 7.55% | 0.49% | 3.58% | 7.2% | 7.07% | 8.57% | 18.8% | -19.7%
Cn1ccc(CN2CCC(c3ccccc3)CC2)cc1=O | -7.43% | 15.6% | -2.22% | 11.1% | -0.374% | 3.92% | 8.11% | 14.7% | 8.74% | 19.5% | -7.5%
CN(Cc1nc(N)c2ccccc2n1)CC1CCCN1c1cccnn1 (stereo unspecified) | -6.24% | 5.2% | 2.23% | -2.05% | 11.8% | -2.32% | 13.2% | -8.77% | 6.67% | 18.8% | -22.9%
Cc1ccccc1C(=O)NCc1ccc(N2CCNC(=O)C2)c(F)c1 | -3.15% | 8.11% | -2.71% | 4.68% | 0.579% | -2.86% | 8.97% | -16.3% | 4.76% | 12.2% | -2.41%
CCn1cnnc1CNC(=O)N1CCC(Cc2cccnc2)CC1 | -2.15% | -2.6% | -0.131% | 1.86% | -4.41% | 1.47% | 0.0808% | 7.54% | -1.91% | -4.71% | 8.62%
Cc1cc(C)n(CC2CCCN2C(=O)CCc2cscn2)n1 (stereo unspecified) | -2.42% | -5.26% | 7.92% | -2.27% | 8.08% | 1.92% | -4.51% | -4.45% | -0.49% | 0% | 1.57%

From ChEMBL document CHEMBL3988442, “University of Dundee, Small-Polar-MMV Screening Library” (2021)
